HP1b binding inh: blocks HP1-beta chromodomain binding to methylated histone tails | P83916 | AlphaScreen HP1-beta / biotin-H3K9me3 peptide binding | Potency, µM (series often up to 114 µM), usual class: inhibitors | 390,000 tested, 0.56% active | AID 540317; also: nearly all actives have a fitted effect of over 70% in size
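AlphaScreen: HP1-beta (50 nM) preformed 30 min with biotin-H3(1-18)K9me3 peptide (50 nM) in PBS pH 7.4, 0.01% Tween-20. Compound added for 30 min at RT, then streptavidin donor/nickel chelate acceptor beads (10 ug/mL) for 30 min.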
G9a block: inhibitors of human histone lysine methyltransferase G9a; Q96KQ7; G9a H3K9 monomethylation, AlphaScreen, 2 h; Potency, µM (doses to about 102 µM), hits mostly inhibitors; 350,000 tested, 8.8% active; AID 504332; also: nearly all actives have a fitted effect of over 75% in size
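Readings reflect AlphaScreen signal from monomethyl-H3K9 antibody detection. HMT at 20 nM; substrate b-H3K9 500 nM; cofactor SAM 20 uM; 2 h RT reaction; compounds tested as titrations in qHTS with 15 min preincubation.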
BAZ2B block: blocks human BAZ2B. Q9UIF8. AlphaScreen BAZ2B-H3K14Ac peptide displacement. Potency, µM (series often up to 114 µM), hits mostly inhibitors. 360,000 tested, 4.4% active; also: nearly all actives have a fitted effect of over 60% in size
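Inhibition is scored as reduced AlphaScreen emission. The BAZ2B/b-H3(5-23)K14Ac complex (50 nM each) in PBS pH 7.4, 0.01% Tween-20 meets compound (up to 110 uM) for 30 min at RT before bead addition.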
JMJD2A Tudor: inhibitors of human JMJD2A Tudor domain | AlphaScreen JMJD2A-Tudor / H3K4me3 peptide binding | Potency, µM (doses to about 114 µM), usual class: inhibitors | AID 504339 | 390,000 tested, 4.4% active | O75164; also: nearly all actives have a fitted effect of over 50% in size
GLS inhibitor: inhibitors of human glutaminase (GLS). O94925. GLS enzymatic activity, qHTS titration. Potency, µM (series often up to 45.5 µM), actives largely listed as inhibitors. 410,000 tested, 0.21% active. AID 624170
Target sequence (O94925 whole entry, looked up): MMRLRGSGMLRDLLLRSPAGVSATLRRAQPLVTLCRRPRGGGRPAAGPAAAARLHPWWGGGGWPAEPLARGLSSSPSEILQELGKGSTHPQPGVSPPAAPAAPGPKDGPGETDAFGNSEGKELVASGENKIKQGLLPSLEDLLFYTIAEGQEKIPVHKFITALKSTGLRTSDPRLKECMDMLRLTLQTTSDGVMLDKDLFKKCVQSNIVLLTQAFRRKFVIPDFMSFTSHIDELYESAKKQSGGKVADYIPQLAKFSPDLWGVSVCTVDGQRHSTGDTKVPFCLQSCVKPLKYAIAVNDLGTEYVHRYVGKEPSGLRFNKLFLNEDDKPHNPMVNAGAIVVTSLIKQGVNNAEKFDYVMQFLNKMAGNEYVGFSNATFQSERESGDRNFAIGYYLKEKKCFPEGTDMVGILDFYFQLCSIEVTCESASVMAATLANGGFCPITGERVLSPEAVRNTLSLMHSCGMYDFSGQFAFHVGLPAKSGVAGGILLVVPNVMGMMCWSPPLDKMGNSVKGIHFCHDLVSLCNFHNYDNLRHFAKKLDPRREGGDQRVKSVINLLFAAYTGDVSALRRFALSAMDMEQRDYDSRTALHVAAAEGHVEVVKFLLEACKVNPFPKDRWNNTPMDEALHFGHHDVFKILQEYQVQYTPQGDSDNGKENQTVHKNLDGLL
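Compounds were pin-transferred onto hKGA, after which L-glutamine (1 mM solution) and a detection mix of glutamate oxidase, HRP and Amplex Red were added. Initial and 30 min RT fluorescence reads were collected.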
A number is an active result; – = inactive; ? = inconclusive; · = no result shown; [ ] = another dose, or the depositor's remark. A selection: hits, their analogues and other compounds. The true share with any hit is near 10%. Calls follow the shape of the dose curve; as a rule, active = well fitted curve in the direction sought with a large enough effect; inconclusive = small, poorly fitted or top-dose-only effect, or another doubt; inactive = no such curve, though single readings can be large; an effect the other way counts as inactive or inconclusive.

SMILES | HP1b binding inh | G9a block | BAZ2B block | JMJD2A Tudor | GLS inhibitor
O=C(N=Nc1c(O)[nH]c2ccccc12)c1cccc(S(=O)(=O)Nc2ccccc2Cl)c1 | – | – | ? | 28.2µM | –
Cc1cccc(OCC(=O)N2CCC(N3CCCCCC3)CC2)c1 | ? | ? | ? | 3.2µM | ·
CCN(CC)S(=O)(=O)c1ccc(N2CCOCC2)c(NC(=O)c2ccc(N3CCCC3=O)cc2)c1 | – | 50µM | – | – | –
Cc1nc(NC(=O)COC(=O)/C=C/c2ccco2)c(Cl)cc1Cl | – | –[12.7 µM] | – | – | –
Cc1ccsc1/C=C1\SC(N)=NC1=O | – | – | – | – | –
CC(=O)Oc1ccc(C(=O)[C@H]2[C@H]3C(=O)N(c4ccc(C)cc4)C(=O)[C@H]3[C@@H]3C=CC=NN32)cc1 | – | 3.55µM | – | ? | –
COc1ccccc1C(=O)NCCCNC(=O)c1cnccn1 | – | – | – | – | –
CC(C)c1nc(CNC(=O)C2CCC(=O)N(Cc3ccc(Cl)cc3)C2)no1 (stereo not given) | – | –[0.0925 µM] | – | – | –
Nn1cnnc1N/N=C/c1ccc(Cl)c([N+](=O)[O-])c1 | – | 44.7µM | – | ? | –
CN(C)S(=O)(=O)c1cccc(NC(=O)c2cccc(S(=O)(=O)N3CCCCC3)c2)c1 | – | 50.1µM | – | – | –
CCCNC(=O)N1CCC(n2nccc2NC(=O)CCOc2ccccc2)CC1 | – | –[0.501 µM] | – | – | –
Cc1cc(C)cc(OC(C)C(=O)Nc2ccccc2C(=O)NCc2cccnc2)c1 (stereo not given) | – | 50µM | – | – | –
CCC(=O)OCC(=O)Nc1ccc(OC)cc1[N+](=O)[O-] | – | – | ? | – | –
COc1ccccc1CN1CCNC(=O)C1CC(=O)NCCCN1CCCC1=O (stereo not given) | – | 71µM | – | – | –
COc1ccc(C2C=C(c3ccccc3)Nc3nc(CCCO)nn32)cc1 (stereo not given) | – | ? | – | – | –
CC(C)CCNC(=O)C(c1ccco1)N(C(=O)Cn1nnc2ccccc21)c1ccc2c(c1)OCO2 (stereo not given) | – | – | – | – | –
Nc1nc(-c2ccccn2)nc(N)c1Cc1ccccc1F | – | – | 6.3µM | ? | –
COc1ccc(OC)c2[nH]c(C(=O)N3CCC(C(=O)O)CC3)cc12 | – | – | – | – | –
C#CCOCCOCCOCCNc1nc(N2CCN(C(=O)CCCCCCCCCCNC(=O)[C@H](CCCCN)n3cc(CCO)nn3)CC2)nc(N2CCN(C(=O)CCCCCCCCCCNC(=O)[C@H](CCCCN)n3cc(CCO)nn3)CC2)n1 | ? | –[2.33 µM] | – | 89µM | ?
CC(=O)c1ccc(NC(=O)CSc2ccc3nnc(-c4ccccn4)n3n2)cc1 | – | – | – | 31.6µM | –
Cc1ccccc1C(=O)NC(=S)Nc1ccccc1N1CCCC1 | ? | 20µM | 25µM | 25µM | –
Cc1ccccc1-c1nnc(CN2CCC(C)CC2)o1 | – | – | – | – | –
NS(=O)(=O)c1ccc(NC(=S)NC(=O)c2ccc(Br)o2)cc1 | – | ? | – | –[11.4 µM] | –
CC(=O)Nc1ccc(-n2c(C)ccc2-c2ccccc2)cc1 | – | ? | ? | – | –
O=CN1CCN(C(=S)NC(=O)c2ccc(Cl)cc2)CC1 | – | 44.7µM | – | – | –
SMILES | HP1b binding inh | G9a block | BAZ2B block | JMJD2A Tudor | GLS inhibitor
O=[N+]([O-])c1ccccc1-c1ccc(C(=S)N2CCCCC2)o1 | 50.1µM | 20µM | 25.1µM | 44.7µM | –
O=C(Nc1nnc(-c2ccncc2)o1)c1cccc(N2C(=O)CCC2=O)c1 | – | ? | · | 6.3µM | –
CCN1C/C(=C\c2cccc([N+](=O)[O-])c2)C(=O)/C(=C/c2cccc([N+](=O)[O-])c2)C1 | – | 25µM | ? | ? | –
COc1ccc2ccccc2c1CNC(=O)CC1C(=O)NCCN1CC(C)C (stereo not given) | – | 45µM | – | – | –
CCN(c1ccc(NS(=O)(=O)c2cc(Cl)ccc2Cl)cc1)C(C)C | ? | 7.08µM | 35.5µM | 50.1µM | –
COc1ccc2nc3ccccc3nc2c1N | 40µM | 1µM | 28µM | 40µM | ?
COc1ccc(N2CCN(C3CCCN(S(=O)(=O)c4ccc(C)cc4C)C3)CC2)cc1 (stereo not given) | ? | 35.5µM | 25.1µM | 31.6µM | –
Cc1ccc(C)c(S(=O)(=O)N2CCN(CC(=O)Nc3ccc4c(c3)OCCO4)CC2)c1 | – | –[12.7 µM] | – | – | ·
CC1CCCC(C)N1S(=O)(=O)c1ccc(S(=O)(=O)N2CCOCC2)cc1 (stereo not given) | – | – | – | –[11.4 µM] | –
CCCNC(=O)c1csc2c1CCCCC2 | – | – | – | – | –
CC(=O)Nc1ccc(NS(=O)(=O)c2ccc3c(c2)n(C)c(=O)n3C)cc1 | – | – | 79µM | – | –
O=C(c1ccccc1)N1CCc2[nH]nc(-c3ccccc3)c2C1 | – | – | – | – | –
COc1cc(CC(=O)Nc2cccc(C(F)(F)F)c2)cc(OC)c1OC | – | – | – | – | –
O=C(CN(C1CCCCC1)C1CCCCC1)N1CCc2ccccc2C1 | – | 10µM | 44.7µM | 6.31µM | –
Cc1ccc(S(=O)(=O)N2CN(Cc3ccco3)c3nc4ccccc4nc32)cc1C | – | 32µM | – | – | –
Clc1cccc(CN2CCC3CC2c2cc(N4CCCCC4)ccc23)c1 (stereo not given) | ? | · | · | 44.7µM | –
OCCCN1CCN(CCCOc2ccccc2-c2ccccc2)CC1 | – | – | – | – | –
COc1ccc(NC(=O)C2CCCN2C(=O)NC2CCCCC2)cc1 (stereo not given) | – | – | – | ? | –
O=C(CSc1nc(-c2ccccc2)nc2c1Cc1ccccc1O2)Nc1ccccc1 | · | – | – | · | ·
O=C(NCCSCc1ccccc1)c1cc(S(=O)(=O)N2CCOCC2)ccc1F | – | –[12.7 µM] | – | – | –
CCOc1ncccc1C(=O)OCC(=O)c1ccc(F)cc1 | – | – | – | 20µM | –
C/C(=N\NC(=O)c1cccs1)c1cccnc1 | – | – | · | 18µM | ?
CN1CCN(C(=S)C(=O)Nc2ccc(Br)cc2)CC1 | ? | 2.51µM | – | 89.1µM | –
O=C(/C=C/c1ccco1)Nc1ccc(N2CCCC2)cc1 | – | 0.89µM | – | – | –
CCc1nc(SCC(=O)NCC2CCCO2)c2c(=O)n(C)c(=O)n(C)c2n1 (stereo not given) | – | – | – | – | –
SMILES | HP1b binding inh | G9a block | BAZ2B block | JMJD2A Tudor | GLS inhibitor
c1ccc(Nc2ccnc(Nc3ccccc3)n2)cc1 | – | – | – | – | –
CNC(=S)NNc1nc(N2CCOCC2)nc(N2CCOCC2)n1 | ? | ? | – | 25µM | –
C=CCc1ccc(OCCn2cncn2)c(OC)c1 | – | – | – | – | –
O=C(NCCn1cccn1)C1CCC(=O)N(CCc2ccc(Cl)cc2)C1 (stereo not given) | – | – | – | – | –
O=C1Nc2ccc(C(F)(F)F)cc2N2CCCC12 (stereo not given) | · | 11µM | – | · | ·
CCOC(=O)c1cc(NC(=O)c2ccc(Cl)cc2)c(=O)n2c1oc1ccccc12 | – | – | – | – | –
Cc1c(N2CCCC2)cc2c(c1NC(=O)c1ccccc1Cl)C(C)(C)CC2(C)C | – | 28µM | – | – | –
COc1ccc(C(=O)CSc2nnc(-c3cccs3)n2-c2ccccc2)cc1 | – | ? | – | – | –
O/N=C1\CCC\C1=C/c1ccco1 | – | 56.2µM | ? | – | –
O=C(Cn1c(=O)oc2ccccc21)Nc1n[nH]c(=S)s1 | ? | 1.3µM | – | 3.5µM | –

Screening data as filed in PubChem BioAssay.
